About 83,000 compounds went through this panel and 20% of them were active in at least one assay; those are over-represented in the sample as a whole.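 In brief: 96-well plates, 48 h treatment, single concentration, percent growth endpoint.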 The source made the active and inactive calls. Rule for the calls: active = growth percent below 10; inactive = the rest.
What follows are molecules tested on MDA-MB-468 breast (assay: NCI-60 one-dose screen, 48 h (100 = growth as untreated, 0 = no growth, -100 = all killed)). Details: 10 µM unless noted.

Row | SMILES | growth
1 | C=C1CC[C@@H]2C(C)(C)[C@@H](O)CC[C@@]2(C)[C@@H]1COc1ccc2ccc(=O)oc2c1 | 53.1% (inactive)
2 | Cn1cc(-c2noc(-c3cn(C)c4ncc(F)cc34)n2)c2cc(Cl)ccc21 | 52.9% (inactive)
3 | CC(=O)Nc1c(Cl)cc(Cl)c2c1Cc1cc([N+](=O)[O-])ccc1-2 | 94.9% (inactive)
4 | CC(C)(C)[Si](C)(C)OC1[C@@H](O[Si](C)(C)C(C)(C)C)[C@@H](CNC(=O)NC(=O)CCl)O[C@H]1n1cnc2c(NC(=O)Nc3ccccc3)ncnc21 (some centres undefined) | -64.6% (active)
5 | CCCCCCCCCCOC(=O)c1nn(C(C)=O)c2cc(C)c(C)cc12 | 111% (inactive)
6 | c1ccc(Nc2cc(-c3cccnc3)[nH]n2)cc1 | 106% (inactive)
7 | NCCNc1ccc([N+](=O)[O-])cc1 | 110% (inactive)
8 | O=C1c2cc(S(=O)(=O)O)ccc2C(=O)c2c1cccc2[N+](=O)[O-] | 114% (inactive)
9 | COc1ccn2c(C(C)=O)cc(C(=O)c3ccc4c(c3)Sc3ccccc3N4)c2c1 | -4.11% (active)
10 | O=[N+]([O-])c1ccc(Oc2cc(Cl)c(Cl)cc2Cl)c(C(F)(F)F)c1 | 100% (inactive)
11 | NC(N)=Nc1ccc(Oc2cccc(Nc3ccc(Br)c(C(F)(F)F)c3)c2)cc1 | -10.6% (active)
12 | CC(C)OC1OC(OC(C)C)C(OC(C)C)OC1OC(C)C (centres undefined) | 101% (inactive)
13 | O=C1C(=O)N(CCCCn2cc(-c3ccccc3)nn2)c2ccccc21 | 125% (inactive)
14 | O=C(CN1CCN(c2cc(=O)n(-c3ccccc3)c3ccccc23)CC1)Nc1cccc(C(F)(F)F)c1 | 4.55% (active)

— PubChem BioAssay (NCI)
